High-throughput results deposited in PubChem by National Center for Advancing Translational Sciences (NCATS).
An excerpt weighted towards active compounds, which were near 4.1% of everything screened.
TSHR agonist: agonists of human thyroid stimulating hormone receptor; Potency, µM (highest dose often 57.1 µM), usual class: activators; AID 926; P16473; 73,000 tested, 0.48% active; HEK293-CNG-TSHR cells (CNG channel as cAMP sensor), membrane potential dye, cAMP; active means well fitted activation curve with a large enough effect in the main read-out, with a control signal flat, not every such curve was filed as active; inconclusive means small, poorly fitted or top-dose-only effect, or a change in a side signal; inactive means no such curve, though single readings can be large or run the other way; reference of the percent scale not stated here;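 further: the control signal comes from parental cells without the receptor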
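cAMP rise detected as CNG-channel membrane depolarization by fluorescent dye (emission 590 nm), 30 min after compound, following 60 min dye loading containing 100 uM RO 20-1724 at room temperature. Cells: TSHR/CNG HEK 293, with parental CNG HEK 293 as control.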
GBA activity: alters purified human glucocerebrosidase activity; P04062; purified enzyme, resorufin glucoside fluorescence (screen aimed at inhibitors), 20 min; Potency, µM; 48,000 tested, 1.1% active; AID 360; in the data active means potency below about 15 µM; inconclusive means mostly about 16 µM to 33 µM;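 further: the screen sought inhibitors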
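Wild-type enzyme at 0.2 nM final in 50mM citric acid/KH2PO4, 10mM sodium taurocholate, 0.01% tween-20, pH 5.9, with resorufin beta-D-glucopyranoside at 30 uM final. Compounds titrated, 20 min at RT, red fluorescence read; AC50 from titration.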
HEK293 cAMP cs: counter-screen for TSHR agonists: cAMP increase in parental HEK293. Potency, µM (titrated, usually from 57.1 µM), most hits filed as activators. 73,000 tested, 2.5% active. parental HEK293 CNG cAMP sensor, membrane potential fluorescence; further: nearly all actives have a fitted effect of over 55% in size
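Parental HEK 293 cells stably expressing a cAMP-gated CNG channel were loaded with membrane potential dye containing 100 uM RO 20-1724 for 60 min. Compound added for 30 min; depolarization read as fluorescence intensity at 590 nm.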
Bst PK mod: alters activity of Bacillus stearothermophilus pyruvate kinase. purified pyruvate kinase, luminescence ATP production; ribose 5-phosphate activator present at AC10. Potency, µM. AID 361. 51,000 tested, 1.2% active; in the data active means potency below about 11 µM; inconclusive means mostly about 12 µM to 25 µM;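 the screen sought inhibitors and activators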
USP2a inh: USP2a (human) protease inhibition | Potency, µM (top dose mostly 38.3 µM), usual class: inhibitors | USP2a enzymatic assay, qHTS inhibition | 60,000 tested, 0.1% active | AID 927; further: nearly all actives have a fitted effect of over 60% in size
Target sequence (O75604 whole entry, looked up): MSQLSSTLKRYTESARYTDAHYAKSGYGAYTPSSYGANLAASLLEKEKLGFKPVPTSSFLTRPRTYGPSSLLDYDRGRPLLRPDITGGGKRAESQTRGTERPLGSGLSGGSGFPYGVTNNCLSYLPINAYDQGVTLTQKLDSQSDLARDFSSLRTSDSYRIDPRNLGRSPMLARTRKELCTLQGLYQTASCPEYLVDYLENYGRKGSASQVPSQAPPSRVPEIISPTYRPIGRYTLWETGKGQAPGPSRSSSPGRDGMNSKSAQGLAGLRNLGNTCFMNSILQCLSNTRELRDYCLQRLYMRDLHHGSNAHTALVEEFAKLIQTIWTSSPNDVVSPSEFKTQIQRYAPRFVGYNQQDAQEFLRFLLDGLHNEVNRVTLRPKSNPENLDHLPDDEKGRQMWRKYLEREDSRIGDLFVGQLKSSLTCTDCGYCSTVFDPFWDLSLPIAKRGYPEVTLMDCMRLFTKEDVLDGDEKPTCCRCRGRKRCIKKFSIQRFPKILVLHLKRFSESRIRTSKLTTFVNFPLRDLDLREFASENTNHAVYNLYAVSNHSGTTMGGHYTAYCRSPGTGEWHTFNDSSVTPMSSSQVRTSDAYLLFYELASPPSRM
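Coupled readout: USP2-cleaved Ub-PLA2 (20nM final) turns over NBD C6-HPC (20uM final), Ex 460nm/Em 535nm after 2.5 h, time-zero read flagging artifacts. Enzyme (20nM final, pH 8.0 Tris) given 30 min RT with compound first; NEM defines full inhibition.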
UbGFP stabilizer: ubiquitin-GFP accumulation via proteasome inhibition; Ubiquitin-GFP reporter cells, proteasome inhibition, GFP fluorescence; response scale: untreated = 0%, 10 µM MG-132 = 100%; Potency, µM (highest dose often 45.9 µM), usual class: activators; 67,000 tested, under 10 active; active means well fitted activation curve with a large enough effect, not every such curve was filed as active; inconclusive means small, poorly fitted or top-dose-only effect, or another doubt; inactive means no such curve, though single readings can be large or run the other way
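Reporter cells (U2OS, ubiquitin-G76V-GFP fusion) are plated overnight, then treated 4 hr at 37 °C with compound titrations from 46 uM down to 2.9 nM. Activity is scaled against untreated cells and 10 uM MG-132.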
Hits are given with their value; – = inactive; ? = inconclusive; · = not tested or not shown; [ ] = remark or other dose. Unless noted, the call rests on the fitted dose curve; in most records, active means well fitted curve in the direction sought with a large enough effect; inconclusive means small, poorly fitted or top-dose-only effect, or another doubt; inactive means no such curve, though single readings can be large; an effect the other way counts as inactive or inconclusive.

SMILES | TSHR agonist | GBA activity | HEK293 cAMP cs | Bst PK mod | USP2a inh | UbGFP stabilizer
CN1Cc2c(N)cccc2[C@H](c2ccccc2)C1 | – | · | – | · | – | –
CCCOc1ccc(C2C(C(=O)OC)=C(C)N=C3SCCC(=O)N32)cc1OCC (centres undefined) | – | – | – | – | – | –
N#Cc1nc(-c2ccco2)oc1N1CCN(c2cccc(Cl)c2)CC1 | ? | · | 20µM | – | – | –
Cc1ccc2nc(-c3ccc(N)cc3)sc2c1S(=O)(=O)O | – | · | – | · | · | ·
CCCC[C@]1(C2CCCC2)Cc2cc(OCC(=O)O)c(Cl)c(Cl)c2C1=O | – | · | – | · | – | –
Clc1ccc(Cn2nnc(-c3ccc(CN4CCOCC4)cc3)n2)cc1 | ? | · | 32µM | · | – | –
COc1ccc(-c2cn3c(C)c(C(=O)Nc4cccc(NC(C)=O)c4)sc3n2)cc1 | – | ? | – | – | – | –
COC(=O)[C@@]1(Cc2ccc(F)cc2)[C@H]2c3cc(C(=O)N(C)C)n(Cc4cc(F)c(F)c(F)c4)c3C[C@H]2CN1C(=O)c1ccccc1 | – | · | – | · | · | ·
CCCC(c1nnnn1C1CCCC1)N1CCN(C(=O)c2ccco2)CC1 (centres undefined) | ? | – | 16µM | – | – | –
O=C(O)c1cc(Cl)cc(Cc2cc(Cl)cc(C(=O)O)c2O)c1O | –[11.4 µM] | · | –[11.4 µM] | · | · | –[9.17 µM]
COc1cccc(Nc2ncc3nc(C)c(=O)n(Cc4cccs4)c3n2)c1 | ? | · | 3.2µM | · | – | –
CC(C)CNC(=O)O | –[11.4 µM] | · | –[11.4 µM] | · | · | –[9.17 µM]
COc1ccccc1-c1nc(C#N)c(N2CCN(c3cccc(Cl)c3)CC2)o1 | ? | – | ? | – | – | –
CCC(C)Sc1nc2c(c(=O)[nH]c(=O)n2C)n1CCc1ccccc1 (centres undefined) | ? | – | 31.6µM | – | – | –
COc1ccc(C)cc1NC(=O)CSc1nnc(-c2ccccn2)n1Cc1ccco1 | ? | – | 10µM | – | – | –
C[C@@H](CNC(N)=O)NC(N)=O | –[11.4 µM] | · | –[11.4 µM] | · | · | –[9.17 µM]
S=c1nc(-c2ccccc2)n(Cc2ccco2)c2c1CCCC2 | 5µM | · | – | · | · | ·
O=c1oc2ccccc2c(O)c1/C=N/c1nc(-c2ccc(O)c(O)c2)cs1 | –[11.4 µM] | · | –[11.4 µM] | · | · | –[9.17 µM]
COC(=O)CSc1nc(N2CCCCC2)c2c(c1C#N)CCCC2 | · | – | – | – | 13µM | –
Cc1cccc(CNc2ccnc(-c3ccccc3C(F)(F)F)n2)c1 | ? | · | ? | · | – | –
Oc1[nH]c2ccccc2c1C=Nc1ccc2c(c1)OCCO2 | – | ? | – | 3.2 | – | –
CCC/C=C(\CCC)C(NP(=O)(c1ccccc1)c1ccccc1)c1ccc(-c2ccccc2)cc1 (centres undefined) | – | · | – | · | · | ·
c1c[nH]c(CN2CCN(Cc3ncc[nH]3)CC2)n1 | –[11.4 µM] | · | –[11.4 µM] | · | · | –[9.17 µM]
CS(=O)(=O)c1ccc(/C=N\NC(N)=S)cc1 | –[11.4 µM] | · | –[11.4 µM] | · | · | –[9.17 µM]
COc1ccccc1OCc1nc(C#N)c(N2CC(C)CC(C)C2)o1 (centres undefined) | ? | · | 12.6µM | · | · | –
SMILES | TSHR agonist | GBA activity | HEK293 cAMP cs | Bst PK mod | USP2a inh | UbGFP stabilizer
CCCC[C@@H]1C[C@H]1C(NC(=O)c1ccco1)c1ccc(Cl)cc1 (some centres undefined) | ? | · | 16µM | · | · | ·
O=C(CSc1nnc(-c2ccc(Cl)s2)o1)N1CCCc2ccccc21 | ? | – | 4µM | – | – | –
Cc1ccc(-n2ncc(C#N)c2/N=C/N2CCN(C)CC2)cc1 | – | – | – | – | – | –
CC(C)(C)c1ccc(OCC2CO2)cc1 (centres undefined) | – | · | – | · | · | ·
COC(=O)[C@@]1(Cc2ccc(OC)cc2)[C@H]2c3cc(C(=O)N(C)C)n(Cc4ccc(C(F)(F)F)nc4)c3C[C@H]2CN1C(=O)c1ccccc1 | ? | · | 6.3µM | · | · | ·
COC(=O)[C@@]1(Cc2ccccc2)[C@H]2c3cc(C(=O)N(C)C)n(Cc4ccc(S(C)(=O)=O)cc4)c3C[C@H]2CN1C(=O)c1ccccc1 | ? | · | 16µM | · | · | ·
C/C(CCC(=O)OC[C@@H]1O[C@H](C#Cc2ccccc2)C=C[C@@H]1Oc1ccc(C)cc1)=N/OC[C@@H](C)[C@H](OCc1ccccc1)C(C)C | –[11.4 µM] | · | –[11.4 µM] | · | · | ·
COC(=O)C1=C(C)N(Cc2ccccc2)[C@]23O[C@](C(=O)OC)(C(=O)N2C1c1ccccc1)C1CCOC(=O)C13 (some centres undefined) | –[11.4 µM] | · | –[11.4 µM] | · | · | ·
Cc1ccc(-n2nc3c([n+]2[O-])CCc2c-3no[n+]2[O-])cc1 | – | – | – | – | 2µM | –
N#CCCn1c(=O)c(-c2ccc(Cl)cc2)nc2cnc(N3CCNCC3)nc21 | – | · | – | · | – | –
COc1ccc2[nH]c(=O)c(C(c3nnnn3CC3CCCO3)N3CCc4ccccc4C3)cc2c1 (centres undefined) | – | 14 | – | – | – | –
CCN(CCCNC(=O)C1CCC(=O)N1Cc1ccc(F)cc1)c1cccc(C)c1 (centres undefined) | – | 15 | – | – | – | –
COc1cccc(Nc2ncc3nc(-c4cccs4)c(=O)n(CCC#N)c3n2)c1 | – | · | – | · | – | 6.3µM
COCCn1c(=O)c(CCc2ccccc2)nc2cnc(Oc3cccc(Cl)c3)nc21 | – | · | – | · | – | –
CCCCC(c1nnnn1CC1CCCO1)N1CCN(c2cccc(C)c2C)CC1 (centres undefined) | ? | ? | ? | – | · | –
Cc1ccc(-n2c(C)cc(C(=O)CSc3nncs3)c2C)cc1 | ? | – | 25µM | – | – | –
CCN(Cc1ccccc1)C(c1ccccn1)c1nnnn1C(C)(C)CC (centres undefined) | ? | – | 5µM | – | – | –
COc1ccccc1N1CCN(C(=O)CSc2nc(-c3ccccc3)cc(=O)[nH]2)CC1 | – | – | – | – | – | –
c1ccc(-c2nc3nc4ccccc4nc3n2Cc2ccco2)cc1 | ? | – | 10µM | – | – | –
Nc1ncn([C@H]2O[C@@H](CO)[C@@H](O)[C@@H]2O)c(=O)n1 | – | · | – | · | – | –
CCc1ccc2oc(-c3cc(N)ccc3O)nc2c1 | – | – | – | 1.24 | · | –
COC(=O)[C@@]1(Cc2ccccc2)[C@H]2c3cc(C(=O)N(C)C)n(Cc4ccsc4Br)c3C[C@H]2CN1C(=O)c1ccccc1 | ? | · | 3.2µM | · | · | ·
COc1ncc2ncc(=O)n(Cc3cccs3)c2n1 | ? | · | ? | · | – | –
CCCc1ccc(Oc2cn[nH]c2-c2ccc(O)cc2O)cc1 | –[11.4 µM] | · | –[11.4 µM] | · | 4µM | –[9.17 µM]
CC(=O)c1c(C)[nH]c(C(=O)Nc2ccc(C)cn2)c1C | – | · | – | 4.4 | – | –
